The text below walks through data of PubChem BioAssay (NCI).

Common to all, as to assay: NCI-60 one-dose screen, 48 h (100 = growth as untreated, 0 = no growth, -100 = all killed)
Conditions in all cases: 10 µM unless noted

The test system of test [1] is NCI-H23 lung.
Test [2] deals with NCI-H226 lung.
The test system of test [3] is NCI-H322M lung.
In test [4] the test system is HOP-62 NSCLC.
In test [5] the test system is NCI-H522 lung.
Test [6] concerns A549/ATCC NSCLC.
In test [7] the test system is 786-0 renal.
Test [8] relates to COLO 205 colon.
For test [9], the system named is DU-145 prostate.
Test [10] relates to K-562 leukemia.
Test [11] relates to MALME-3M melanoma.
The test system of test [12] is MDA-MB-231 breast.
Test [13] has as its system RXF 393 renal.
In test [14] the test system is SF-268 CNS.
Test [15] deals with SF-295 CNS.
The subject of test [16] is SF-539 CNS.
The subject of test [17] is UACC-257 melanoma.
Test [18] concerns M14 melanoma.

About 83,000 compounds went through this panel and 20% of them were active in at least one assay; those are over-represented in the sample as a whole.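 Testing used 96-well plates and a 48-hour single-concentration exposure. Example: -40 means 40% of the starting cells died.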 Values without a mark were called inactive. Active and inactive are the calls of the source. Rule for the calls: active = growth percent below 10; inactive = the rest.

As to `CCOC(=O)C#Cc1c(C(=O)OCC)nnn1[C@@H]1O[C@H](COC(C)=O)[C@@H](OC(C)=O)[C@H]1OC(C)=O`, the growth was 93.4% in test [1]; 92.2% in [2]; 101% in test [3]; 109% in test [4]; 50% in [5]; 78.3% in test [6]. Besides, the growth in test [7] is 102%; in test [8], 45.6%; in test [9], 100%; in test [10] it was 28.5%; in [11], 101%; in test [12] it was 107%. Besides, the growth in [13] was 70.2%; in test [14], 97.8%; in test [15] it was 103%; in test [16], 101%; in [17], 64.3%; in test [18] it was 92.1%.
As for `CCn1c(=O)c(C(=O)NCCCO)c(O)c2ccccc21`, the growth in test [1] was 110%; in test [2] it was 99.1%; in test [3], 134%; in test [4], 101%; in test [5] it was 101%; in test [6], 103%. Also, the growth in test [7] was 106%; in test [8] it was 110%; in [9] it was 122%; in test [10], 89.9%; in test [11] it was 123%; in test [12], 106%. In addition, the growth in test [13] was -24.8% (active); in [14], 94.3%; in [15] it was 110%; in test [16], 96.8%; in test [17], 125%; in [18], 124%.
For `O=C(NCCN1CCCCC1)n1cc(-c2ccncc2)c(-c2ccc(Cl)c(O)c2)n1`, the growth in [1] is 83.4%; in test [2], 102%; in [3] it was 119%; in test [4], 79%; in test [5], 84.9%; in [6], 98.4%. Also, the growth in [7] is 85.9%; in [8], 87%; in [9] it was 105%; in test [10], 89.5%; in [11] it was -1.57% (active); in test [12], 74.5%. The growth in [13] was 68%; in [14] it was 89.8%; in test [15] it was 120%; in test [16], 91.3%; in [17] it was 58.9%; in test [18], 27.5%.
Turning to `O=C(CC(=O)C(F)(F)C(F)(F)C(F)(F)F)c1cc2ccccc2o1`, the growth is 101% in test [1]; 99.8% in test [2]; 106% in test [3]; 97.5% in test [4]; 96.1% in test [6]; 98.4% in test [7]. Besides, the growth is 114% in [8]; 114% in [9]; 102% in test [11]; 100% in [12]; 116% in [13]; 111% in test [14]. Further, the growth was 99.2% in test [15], 94.1% in test [16], 100% in test [17] and 106% in test [18].
On to `COC(=O)c1ccc2c(c1)nc(-c1ccc(Cl)cc1)n2-c1cc(C(C)(C)C)[nH]n1`, for which the growth in [1] was 60.7%; in test [2] it was 94.3%; in test [3] it was 92.5%; in test [4] it was 116%; in test [5] it was 38%; in test [6], 47.2%. For the same molecule, the growth was 46% in [7]; 112% in test [8]; 85.9% in test [9]; 34.3% in test [10]; 14.8% in [11]; 92% in test [12]. Also, the growth in test [13] was 45.7%; in test [14], 68.5%; in test [15], 43.3%; in [16], 60.4%; in test [17] it was 62.3%; in test [18], 33.8%.
On to `O=C1Nc2ccccc2/C1=C\c1nc(C2CCN(S(=O)(=O)c3ccc(F)cc3)CC2)n2ccccc12`, for which the growth in test [1] is 42%; in test [2], 41.2%; in [3] it was 55.5%; in [4] it was 47.8%; in test [5], 16.5%; in test [6] it was 68.1%. Moreover, the growth in [7] is -3.81% (active); in [8], 79.1%; in [9], 57.1%; in test [10] it was 56.9%; in [11], 3.9% (active); in test [12] it was 32.8%. In addition, the growth in test [13] is 16.6%; in test [14], 14.2%; in [15] it was 46.5%; in test [16], 27.4%; in test [17] it was 72%; in test [18], 61.5%.
As for `O=C(c1ccccc1)C1OC1C(=O)c1ccccc1` (centres undefined), the growth is 3.63% (active) in [1]; 61.1% in [2]; 75.4% in test [3]; 21% in test [4]; 70.4% in test [6]; 15.1% in [7]. In addition, the growth was 27.6% in [8]; 1.5% (active) in test [9]; 9.28% (active) in test [10]; 30.5% in test [11]; 25.9% in test [12]; 2.72% (active) in [13]. In addition, the growth in [14] was 39.5%; in test [15] it was 72.8%; in test [16], 24.5%; in test [17], 40.2%; in test [18], 17.3%.
For the molecule `c1ccc(-c2ccc(-c3ccccc3)[nH]2)cc1`, the growth was 86.5% in test [1]; 86.5% in test [2]; 95.6% in [3]; 105% in [4]; 85.7% in test [5]; 88.7% in [6]. The growth in test [7] is 96.6%; in test [8], 127%; in [9], 102%; in test [10], 81.1%; in [11], 96.4%; in [12], 89.5%. For the same molecule, the growth in test [13] is 102%; in test [14], 98.6%; in test [15], 109%; in test [16] it was 93.9%; in test [17], 101%; in test [18], 110%.
With `COc1ccc(/C(C)=N/NC(=O)c2ccc(S(C)(=O)=O)cc2)cc1OC`, the growth in test [1] was 104%; in [2] it was 95.5%; in test [3], 96.5%; in test [4] it was 85.5%; in [5], 104%; in test [6], 96.5%. Besides, the growth was 94.2% in test [7]; 95.3% in [8]; 95.7% in [9]; 69.5% in test [10]; 98.1% in test [11]; 103% in test [12]. Besides, the growth in test [13] was 114%; in test [14], 102%; in test [15], 98.3%; in test [16], 99.1%; in [17], 96.3%; in [18] it was 97.4%.
